The values below come from PubChem BioAssay (EPA / NIEHS).

What is called AC50 is the concentration giving half of the maximal activity seen.

The source made the active and inactive calls. Rule for the calls: active = hit-call score of the fitted dose curve at least 0.9, where 1 is the maximum; inactive = score below 0.9.

What all share (settings): mRNA level, 48 h; actives raise or lower the signal
Read-out in assay [1]: Bcl-2 (BAX) gene, BAX (gene 581)
Put plainly: LTEA_HepaRG_BAX: Life Technologies and Expression Analysis (LTEA) Assay for Bcl-2 (BAX) gene using HepaRG (AID 2283470). In a few lines:
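Human HepaRG cells treated in duplicate for 48 h across eight concentrations (max 100 uM, 0.5% DMSO); BAX expression measured by qRT-PCR.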

Read-out in assay [2]: adenosine kinase (ADK) gene, ADK (gene 132)
The assay can be described thus: LTEA_HepaRG_ADK: Life Technologies and Expression Analysis (LTEA) Assay for adenosine kinase (ADK) gene using HepaRG (AID 2283471). In outline: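 HepaRG (human liver), 48 h chemical exposure, 8-pt half-log series, top 100 uM, 0.5% DMSO vehicle. Readout: ADK mRNA by qRT-PCR vs housekeeping genes; bidirectional curve fit relative to DMSO baseline.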

Read-out in assay [3]: Alpha-fetoprotein (AFP) gene, AFP (gene 174)
The assay can be described thus: LTEA_HepaRG_AFP: Life Technologies and Expression Analysis (LTEA) Assay for Alpha-fetoprotein (AFP) gene using HepaRG (AID 2283472). In a few lines: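 Measures AFP mRNA change in HepaRG after 48 h chemical exposure (8 half-log concentrations, highest 100 uM, 0.5% DMSO). Fold change relative to DMSO, fitted in both directions.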

Read-out in a further assay: BCL2L11 (gene 10018)
Put plainly: LTEA_HepaRG_BCL2L11: Life Technologies and Expression Analysis (LTEA) Assay for Bcl-2 (BCL2L11) gene using HepaRG (AID 2283473). In a few lines: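 HepaRG, 48 h exposure, 8-pt half-log series from 100 uM in 0.5% DMSO, duplicates; qRT-PCR (Fluidigm TaqMan) for BCL2L11, housekeeping-normalized; bidirectional curve fit relative to DMSO baseline.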

Read-out in assay [4]: Apolipoprotein A-V (APOA5) gene, APOA5 (gene 116519)
Put plainly: LTEA_HepaRG_APOA5: Life Technologies and Expression Analysis (LTEA) Assay for Apolipoprotein A-V (APOA5) gene using HepaRG (AID 2283474). In a few lines:
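HepaRG, 48 h chemical exposure in serum-free induction medium, 8-pt half-log series (top 100 uM), 0.5% DMSO vehicle, duplicates. Readout: APOA5 mRNA by qRT-PCR, housekeeping-normalized; bidirectional fit vs DMSO baseline.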

Read-out in assay [5]: Apoptosis regulator Bcl-2 (Homo sapiens) (UniProt P10415)
The assay can be described thus: LTEA_HepaRG_BCL2: Life Technologies and Expression Analysis (LTEA) Assay for Bcl-2 gene using HepaRG (AID 2283475). In outline:
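Each chemical was tested in duplicate on HepaRG cultures held in serum-free induction medium for 48 h, highest concentration 100 uM with half-log dilutions. Transcript levels came from multiplexed qRT-PCR, normalised to housekeeping genes; activity was scored in either direction relative to DMSO.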

Read-out in assay [6]: Bcl-2 (BID) gene, BID (gene 637)
Put plainly: LTEA_HepaRG_BID: Life Technologies and Expression Analysis (LTEA) Assay for Bcl-2 (BID) gene using HepaRG (AID 2283476). In outline: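 Assay used HepaRG hepatic cells treated 48 h in serum-free medium with half-log dilutions from 100 uM. Endpoint: BID mRNA, qRT-PCR, normalized to ACTB/GAPDH/POLR2A.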

Read-out in the next assay: Caspase-3 (Homo sapiens) (UniProt P42574)
Put plainly: LTEA_HepaRG_CASP3: Life Technologies and Expression Analysis (LTEA) Assay for cysteine-aspartic acid protease (CASP3) using HepaRG (AID 2283477). In a few lines:
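HepaRG, 48 h exposure, 8 conc. (top 100 uM, half-log steps, duplicate), 0.5% DMSO vehicle; qRT-PCR of CASP3 transcript, housekeeping-normalised (ACTB/GAPDH/POLR2A); bidirectional curve fit vs DMSO baseline.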

Read-out in assay [7]: Cytochrome P450 (CYP24A1), CYP24A1 (gene 1591)
Put plainly: LTEA_HepaRG_CYP24A1: Life Technologies and Expression Analysis (LTEA) Assay for Cytochrome P450 (CYP24A1) using HepaRG (AID 2283478). In a few lines: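 qRT-PCR read-out: CYP24A1 transcript levels normalized to three housekeeping genes, bidirectional curve fits against 0.5% DMSO baseline. Human HepaRG cells treated 48 h with chemicals at eight concentrations from 100 uM in half-log steps.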

Read-out in assay [8]: Cytochrome P450 (CYP1A2), CYP1A2 (gene 1544)
Put plainly: LTEA_HepaRG_CYP1A2: Life Technologies and Expression Analysis (LTEA) Assay for Cytochrome P450 (CYP1A2) using HepaRG (AID 2283479). In a few lines: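 HepaRG, 48 h exposure, top 100 uM, half-log 8-pt, 0.5% DMSO vehicle, duplicates. Readout: TaqMan qRT-PCR of CYP1A2 mRNA, housekeeping-normalized (ACTB/GAPDH/POLR2A). Gain/loss fit relative to DMSO baseline.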

Read-out in assay [9]: cysteine-aspartic acid protease (CASP8), CASP8 (gene 841)
The assay can be described thus: LTEA_HepaRG_CASP8: Life Technologies and Expression Analysis (LTEA) Assay for cysteine-aspartic acid protease (CASP8) using HepaRG (AID 2283480). In a few lines:
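CASP8 transcript measured by TaqMan qRT-PCR with ACTB/GAPDH/POLR2A normalization, after 48 h chemical exposure of HepaRG cells in serum-free induction medium. Eight concentrations, top 100 uM, half-log steps, 0.5% DMSO vehicle; fits in both directions versus DMSO.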

Read-out in assay [10]: Cytochrome P450 (CYP2B6), CYP2B6 (gene 1555)
The assay can be described thus: LTEA_HepaRG_CYP2B6: Life Technologies and Expression Analysis (LTEA) Assay for Cytochrome P450 (CYP2B6) using HepaRG (AID 2283481). In a few lines:
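Read-out is CYP2B6 mRNA by TaqMan qRT-PCR, normalized to three housekeeping genes and fitted bidirectionally against 0.5% DMSO baseline. Human HepaRG cells received test chemicals for 48 h, top concentration 100 uM, half-log dilutions.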

Read-out in assay [11]: Cytochrome P450 2C19 (Homo sapiens) (UniProt P33261)
The assay can be described thus: LTEA_HepaRG_CYP2C19: Life Technologies and Expression Analysis (LTEA) Assay for CYP2C19 using HepaRG (AID 2283482). In a few lines: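 HepaRG, 48 h chemical exposure, 8-pt half-log series from 100 uM in 0.5% DMSO, duplicates. Readout: CYP2C19 mRNA by TaqMan qRT-PCR, housekeeping-normalized. Bidirectional fit vs DMSO baseline; phenobarbital 1mM as induction control.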

Read-out in a further assay: CYP2C8 (gene 1558)
Put plainly: LTEA_HepaRG_CYP2C8: Life Technologies and Expression Analysis (LTEA) Assay for CYP2C8 using HepaRG (AID 2283483). In outline: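 CYP2C8 expression measured by TaqMan qRT-PCR and normalized to three housekeeping genes. HepaRG cultures were treated for 48 h with an eight-point half-log series topping at 100 uM, vehicle 0.5% DMSO, duplicates; fitted both directions against DMSO.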

Read-out in another assay: CYP2C9 (gene 1559)
Put plainly: LTEA_HepaRG_CYP2C9: Life Technologies and Expression Analysis (LTEA) Assay for CYP2C9 using HepaRG (AID 2283484). In outline: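 CYP2C9 transcript level, quantified by TaqMan qRT-PCR against three housekeeping genes, was fitted bidirectionally relative to 0.5% DMSO. HepaRG cultures were treated 48 h, in duplicate, at eight half-log concentrations topping at 100 uM.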

Read-out in a further assay: CYP2E1 (gene 1571)
The assay can be described thus: LTEA_HepaRG_CYP2E1: Life Technologies and Expression Analysis (LTEA) Assay for CYP2E1 using HepaRG (AID 2283485). In a few lines:
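Assay uses 48 h exposure of HepaRG hepatic cells, eight concentrations to 100 uM. Expression of CYP2E1 is quantified by TaqMan qRT-PCR with ACTB, GAPDH and POLR2A normalization; curves fitted in both directions relative to vehicle.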

Read-out in assay [12]: Cytochrome P450 3A4 (Homo sapiens) (UniProt P08684)
Put plainly: LTEA_HepaRG_CYP3A4: Life Technologies and Expression Analysis (LTEA) Assay for CYP3A4 using HepaRG (AID 2283487). In outline:
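CYP3A4 transcript measured by TaqMan qRT-PCR and normalized to three housekeeping genes after 48 h chemical exposure of human HepaRG cells. Top concentration 100 uM, half-log steps, 0.5% DMSO vehicle; gain or loss fitted against DMSO baseline.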

Read-out in assay [13]: DNA damage-inducible transcript 3 (DDIT3), DDIT3 (gene 1649)
Put plainly: LTEA_HepaRG_DDIT3: Life Technologies and Expression Analysis (LTEA) Assay for DNA damage-inducible transcript 3 (DDIT3) using HepaRG (AID 2283488). In a few lines:
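Eight-point concentration-response (100 uM highest, half-log dilutions) in HepaRG, 48 h, duplicate wells. Endpoint: qRT-PCR mRNA, normalized (ACTB, GAPDH, POLR2A), bidirectional fitting with DMSO as baseline.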

Read-out in another assay: CYP4A11 (gene 1579)
The assay can be described thus: LTEA_HepaRG_CYP4A11: Life Technologies and Expression Analysis (LTEA) Assay for CYP4A11 using HepaRG (AID 2283486). In outline:
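CYP4A11 transcript levels were quantified by TaqMan qRT-PCR after HepaRG human liver cells were treated for 48 hours with test chemicals (top 100 uM, half-log dilutions, 0.5% DMSO). Gain or loss of signal was fitted relative to DMSO.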

Read-out in assay [14]: Pro-epidermal growth factor (Homo sapiens) (UniProt P01133)
The assay can be described thus: LTEA_HepaRG_EGF: Life Technologies and Expression Analysis (LTEA) Assay for Epidermal growth factor (EGF) using HepaRG (AID 2283489). In a few lines:
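qRT-PCR readout of EGF transcript after 48 h chemical exposure of HepaRG cells; eight concentrations from 100 uM down in half-log steps, duplicate wells, 0.5% DMSO vehicle. Bidirectional curve fitting against DMSO baseline.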

Chain of Apoptosis regulator Bcl-2 (Homo sapiens) (P10415 whole entry, looked up): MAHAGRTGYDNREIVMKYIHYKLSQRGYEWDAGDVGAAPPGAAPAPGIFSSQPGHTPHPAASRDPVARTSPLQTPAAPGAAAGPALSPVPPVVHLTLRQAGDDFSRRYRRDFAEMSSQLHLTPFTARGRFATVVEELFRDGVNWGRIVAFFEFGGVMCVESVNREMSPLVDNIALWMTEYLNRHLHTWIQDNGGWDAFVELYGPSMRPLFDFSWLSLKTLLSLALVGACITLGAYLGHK
Chain of Caspase-3 (Homo sapiens) (P42574 whole entry, looked up): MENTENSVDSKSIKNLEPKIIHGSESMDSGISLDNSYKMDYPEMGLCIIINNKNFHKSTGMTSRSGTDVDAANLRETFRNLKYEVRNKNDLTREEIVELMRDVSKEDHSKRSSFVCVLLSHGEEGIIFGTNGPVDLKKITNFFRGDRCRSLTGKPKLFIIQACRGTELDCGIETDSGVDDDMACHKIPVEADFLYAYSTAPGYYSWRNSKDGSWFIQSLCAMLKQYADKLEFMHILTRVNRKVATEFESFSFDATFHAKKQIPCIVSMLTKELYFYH
Chain of Cytochrome P450 2C19 (Homo sapiens) (P33261 whole entry, looked up): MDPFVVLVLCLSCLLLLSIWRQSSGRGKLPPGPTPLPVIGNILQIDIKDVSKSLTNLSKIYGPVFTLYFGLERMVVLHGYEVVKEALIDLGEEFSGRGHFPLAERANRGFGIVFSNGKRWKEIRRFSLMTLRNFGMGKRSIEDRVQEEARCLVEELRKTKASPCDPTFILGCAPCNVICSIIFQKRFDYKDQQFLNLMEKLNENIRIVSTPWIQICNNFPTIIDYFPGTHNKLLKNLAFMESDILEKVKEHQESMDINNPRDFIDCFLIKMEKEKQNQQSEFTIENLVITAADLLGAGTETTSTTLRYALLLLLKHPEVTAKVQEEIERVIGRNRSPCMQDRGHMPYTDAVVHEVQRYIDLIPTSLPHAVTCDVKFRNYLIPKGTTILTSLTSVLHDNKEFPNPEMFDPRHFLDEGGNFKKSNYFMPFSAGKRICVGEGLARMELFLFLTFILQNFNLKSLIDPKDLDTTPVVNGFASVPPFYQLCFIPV
Chain of Cytochrome P450 3A4 (Homo sapiens) (P08684 whole entry, looked up): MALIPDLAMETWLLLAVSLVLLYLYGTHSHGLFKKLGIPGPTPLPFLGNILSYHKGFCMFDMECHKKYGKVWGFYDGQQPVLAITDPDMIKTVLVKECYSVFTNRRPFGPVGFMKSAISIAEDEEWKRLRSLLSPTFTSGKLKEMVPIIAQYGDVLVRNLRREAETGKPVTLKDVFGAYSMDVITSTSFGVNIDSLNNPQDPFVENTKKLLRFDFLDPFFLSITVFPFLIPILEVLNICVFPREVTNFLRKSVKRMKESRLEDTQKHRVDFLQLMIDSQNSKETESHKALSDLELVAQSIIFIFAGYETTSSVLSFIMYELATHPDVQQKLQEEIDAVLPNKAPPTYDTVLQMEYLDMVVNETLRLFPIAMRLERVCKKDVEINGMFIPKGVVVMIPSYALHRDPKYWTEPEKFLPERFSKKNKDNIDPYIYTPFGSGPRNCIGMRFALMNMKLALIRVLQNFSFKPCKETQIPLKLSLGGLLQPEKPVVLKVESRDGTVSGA

Take `C/C=C/C=C/C(=O)O`: the molecule was called inactive in assay [1], in assay [2], in [3], in assay [4], in assay [5] and in assay [6]. Further, the molecule was classed as inactive (with Caspase-3 (Homo sapiens); in [7]; in [8]; in assay [9]; in assay [10]; in assay [11]). For the same molecule, the call (with CYP2C8 (gene 1558); with CYP2C9 (gene 1559); with CYP2E1 (gene 1571); in assay [12]; in assay [13]) was inactive. The AC50 in the assay with BCL2L11 (gene 10018) was 1.62 nM (active).

With `CN(C)C(=O)NC1(c2ccccc2)CCN(CC[C@@]2(c3ccc(F)c(F)c3)CN(C(=O)c3ccccc3)CCO2)CC1`, the molecule was classed as inactive (in assay [1]; in [2]; with BCL2L11 (gene 10018); in [5]; in [6]; in the assay with Caspase-3 (Homo sapiens)). The molecule was classed as inactive (in assay [7]; in [9]; in [10]; with CYP2C8 (gene 1558); in the assay with CYP2C9 (gene 1559); in assay [14]). The AC50 is 36.8 µM (active) in assay [3]; 29.8 µM (active) in assay [4]; 47 µM (active) in assay [8]; 2.65 µM (active) in assay [11]; 29.6 µM (active) with CYP2E1 (gene 1571); 47 µM (active) with CYP4A11 (gene 1579). Also, in assay [13], the AC50 is 56.6 µM (active).

For the molecule `Nc1nc(Cl)nc2c1ncn2[C@H]1C[C@H](O)[C@@H](CO)O1`, the AC50 in assay [1] was 415 nM (active); in assay [2], 1.05 µM (active); in assay [3], 1.72 µM (active); in assay [4] it was 1.12 µM (active); in [8], 0.715 µM (active); in assay [10] it was 1.22 µM (active). Besides, the AC50 in assay [11] was 2.05 µM (active); with CYP2C8 (gene 1558) it was 1 µM (active); with CYP2C9 (gene 1559), 1.07 µM (active); with CYP2E1 (gene 1571), 0.879 µM (active); with CYP4A11 (gene 1579), 1.41 µM (active). The molecule was classed as inactive (with BCL2L11 (gene 10018); in assay [5]; in assay [6]; with Caspase-3 (Homo sapiens); in assay [7]; in [9]). The outcome in assay [14] was inactive.

Consider `OCC(CO)n1cnc(-c2ccc(F)cc2)c1-c1ccnc(Oc2ccccc2)n1`, for which the molecule was classed as inactive (in assay [1]; in [2]; with BCL2L11 (gene 10018); in assay [4]; in [5]; in assay [6]). The result (with Caspase-3 (Homo sapiens); in assay [7]; in [8]; in assay [9]; with CYP2C8 (gene 1558); with CYP2C9 (gene 1559)) was inactive. The call in [14] was inactive. Besides, the AC50 is 28.4 µM (active) in assay [3]; 22.6 µM (active) in assay [10]; 12.4 µM (active) in assay [11]; 15.5 µM (active) with CYP2E1 (gene 1571); 16.9 µM (active) with CYP4A11 (gene 1579).
